{"source": "the supplement of paper PMC11219838"}
{"test_system": "Caenorhabditis elegans L1 (N2)", "experiment": "survival and reproduction score of C. elegans L1 (0: 0-10 living worms, 1: 11-20, 2: 21-50, 3: >50, 4: overgrown) (score 0-4); higher = more worms, less nematicidal, active = 1 or less; extreme values may be limits of the assay", "conditions": "60 µM; 6 days; temperature: 20 °C", "procedure,_shortened": "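After compound was pinned to 60 µM final (0.6% v/v DMSO) into wells with roughly 20 synchronized C. elegans N2 L1s and E. coli HB101 in liquid NGM, the sealed 96-well plates were shaken at 200 rpm for 6 days at 20 °C. Under a dissection microscope, survival and reproduction were graded ordinally by living worms per well. A grade of 0 stood for 0–10 worms and 4 for overgrown, starved wells; two biological replicates were averaged.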"}
{"smiles": "COc1nc(-c2ccccc2)ccc1-c1noc(-c2ccccc2C)n1", "survival and reproduction score": "4 (inactive)"}
{"smiles": "Cc1cc(C)cc(NC(=O)CSc2nnc(-c3ccccc3)o2)c1", "survival and reproduction score": "4 (inactive)"}
{"smiles": "CCOc1ccccc1-c1nc(-c2ccc(NC(=O)CCc3ccc(OC)cc3)cc2)no1", "survival and reproduction score": "4 (inactive)"}
{"smiles": "COc1ccc(-c2noc(-c3ccc(Br)cc3)n2)cc1", "survival and reproduction score": "0 (active)"}
{"smiles": "COc1ccc(C)cc1NC(=O)CSc1nnc(-c2ccc(Br)cc2)o1", "survival and reproduction score": "4 (inactive)"}
{"smiles": "Clc1ccc(-c2nnc(SCc3ccccc3)o2)c(Cl)c1", "survival and reproduction score": "4 (inactive)"}
{"smiles": "CCOC(=O)c1sc(NC(=O)CSc2nnc(-c3ccc(Cl)cc3)o2)c(C(=O)OCC)c1C", "survival and reproduction score": "4 (inactive)"}
{"smiles": "COc1ccccc1-c1nc(-c2ccccc2Cl)no1", "survival and reproduction score": "4 (inactive)"}
{"smiles": "Clc1ccc(SCc2nc(-c3cccnc3)no2)cc1", "survival and reproduction score": "2.5 (inactive)"}
{"smiles": "COc1ccc(-c2noc(-c3cccc(Cl)c3)n2)cc1", "survival and reproduction score": "4 (inactive)"}
{"smiles": "Cc1cc(OCc2nc(-c3ccccn3)no2)c(C)cc1Br", "survival and reproduction score": "4 (inactive)"}
{"smiles": "CCOc1ccc(-c2nc(-c3cccnc3)no2)cc1OCC", "survival and reproduction score": "4 (inactive)"}
{"smiles": "COc1ccc(-c2nnc(SCC(=O)c3ccc(C)o3)o2)cc1", "survival and reproduction score": "2 (inactive)"}
{"smiles": "CCCCC(=O)Nc1ccccc1-c1nc(-c2cccnc2)no1", "survival and reproduction score": "4 (inactive)"}
{"smiles": "COc1ccc(-c2nnc(SCC(=O)Nc3ccccc3F)o2)cc1", "survival and reproduction score": "4 (inactive)"}
{"smiles": "FC(F)(F)c1cccc(-c2noc(-c3ccc4c(c3)OCO4)n2)c1", "survival and reproduction score": "4 (inactive)"}
{"smiles": "COc1ccc(-c2nc(-c3ccc(Cl)cc3)no2)cc1", "survival and reproduction score": "4 (inactive)"}
{"smiles": "Cc1ccc(-c2noc(COc3ccc(C)cc3C)n2)cc1", "survival and reproduction score": "4 (inactive)"}
{"smiles": "COc1ccccc1-c1noc(-c2ccc(C(C)(C)C)cc2)n1", "survival and reproduction score": "4 (inactive)"}
